# A number with no mark means an inactive call. Inconclusive results are not listed. A call without a number means that no potency is given here. Active and inactive are the calls of the source. Unless noted, the call rests on the fitted dose curve; in most records, active means well fitted curve in the direction sought with a large enough effect in the repeat runs; inconclusive means weak or mixed curves; inactive means no such curve, though single readings can be large; an effect the other way counts as inactive or inconclusive.
# Columns and labels:
# [1] = qHTS assay to identify small molecule phospholipidosis (PLD) inducers (AID 1259344; active means well fitted curve in the direction sought with a large enough effect; an effect the other way counts as inactive or inconclusive)
# Method in brief: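 Quantitative HTS in HepG2: compound plus LipidTOX Red dye for 24 h, paraformaldehyde fixation with Hoechst 33342, widefield high-content imaging; amiodarone as positive and DMSO as negative control.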
# [2] = qHTS assay to identify small molecule HDAC inhibitors (AID 1259364); further: potency means the concentration at half of the fitted maximal effect;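 further: wild-type HCT-116 cells with endogenous class I/II HDAC activity; nearly all actives have a fitted effect of over 45% in size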
# Method in brief: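 Read-out: luminescence of HDAC-Glo I/II reagent, 30 min RT, reflecting class I/II deacetylase activity in whole HCT-116 cells pre-exposed 2 h to DMSO-dissolved compounds.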
# [3] = qHTS assay to identify small molecule HDAC inhibitors - cell viability counter screen (AID 1259365); further: series mostly up to about 92 µM; nearly all actives have a fitted effect of over 50% in size
# Method in brief: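 Following a 2hr exposure of overnight-plated wild-type HCT-116 cells to DMSO-delivered compounds, CellTiter-Glo was added and luminescence recorded after 30min at room temperature.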
# [4] = qHTS assay to identify small molecule agonists of the sonic hedgehog signaling (Shh) pathway - cell viability counter screen (AID 1259366); further: nearly all actives have a fitted effect of over 50% in size
# Method in brief: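 After a 4hr attachment at 37C, NIH/3T3 cells bearing an integrated Gli1-driven luciferase reporter were dosed with compounds. Treatment lasted 24hr, with the final hour including CellTiter-Fluor for a fluorescence viability measurement.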
# [5] = qHTS assay to identify small molecule agonists of the sonic hedgehog signaling (Shh) pathway (AID 1259368; calls by dose curve;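 further: NIH/3T3-derived 3T3Gli1-Luc cells carrying a stable Gli1-driven firefly luciferase reporter; series mostly up to about 92 µM; nearly all actives have a fitted effect of over 15% in size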)
# Method in brief: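 A Gli1 transcriptional response element controlled firefly luciferase in 3T3Gli1-Luc cells. Compounds and a positive control were added 4 hr after plating, and cells were incubated a further 24 hr at 37 C before luminescence detection.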
# [6] = qHTS assay to identify small molecule antagonists of the sonic hedgehog signaling (Shh) pathway (AID 1259369; calls by dose curve; further: nearly all actives have a fitted effect of over 45% in size)
# Method in brief: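 For antagonist detection, the reporter line received test compounds together with conditioned medium, incubated 24hr at 37 C, 5% CO2, then luminescence was recorded following 30min room-temperature luciferase reagent incubation.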
# [7] = molecular target: Estrogen receptor beta (Homo sapiens) (UniProt Q92731); assay: qHTS assay to identify small molecule agonists of the estrogen receptor beta (ER-beta) signaling pathway (AID 1259377; active means well fitted activation curve with a large enough effect in the signal ratio in the repeat runs, not every such curve was filed as active; the % refers to the signal ratio)
# Chain of Estrogen receptor beta (Homo sapiens) (Q92731 whole entry, looked up): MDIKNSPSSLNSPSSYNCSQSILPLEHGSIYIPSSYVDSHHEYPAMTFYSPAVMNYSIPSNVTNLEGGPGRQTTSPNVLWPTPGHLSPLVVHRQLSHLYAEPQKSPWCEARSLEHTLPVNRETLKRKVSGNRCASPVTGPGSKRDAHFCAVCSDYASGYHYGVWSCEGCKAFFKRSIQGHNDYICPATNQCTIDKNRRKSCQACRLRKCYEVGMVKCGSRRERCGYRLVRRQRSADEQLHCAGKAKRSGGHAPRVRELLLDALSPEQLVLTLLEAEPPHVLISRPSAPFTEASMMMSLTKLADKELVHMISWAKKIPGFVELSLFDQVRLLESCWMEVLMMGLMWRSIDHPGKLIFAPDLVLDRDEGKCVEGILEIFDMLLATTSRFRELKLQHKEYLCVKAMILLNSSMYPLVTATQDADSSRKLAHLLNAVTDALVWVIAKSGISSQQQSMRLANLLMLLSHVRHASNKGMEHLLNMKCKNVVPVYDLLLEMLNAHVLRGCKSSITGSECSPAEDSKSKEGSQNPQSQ
# Method in brief: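 In HEK293T cells bearing a UAS-beta-lactamase reporter under ER-beta control, DMSO-delivered compounds were incubated for 16 hr at 37C. Activity was detected as fluorescence 2 hours after LiveBLAzer B/G FRET substrate addition.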
# [8] = molecular target: Estrogen receptor beta (Homo sapiens) (UniProt Q92731); assay: qHTS assay to identify small molecule antagonists of the estrogen receptor beta (ER-beta) signaling pathway (AID 1259378; active means well fitted inhibition curve with a large enough effect in the signal ratio in the repeat runs, not every such curve was filed as active; the % refers to the signal ratio)
# Method in brief: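 ER-beta-UAS-bla HEK293T cells in 2% charcoal-stripped FBS medium treated with compound plus 1nM final 17-beta-estradiol for 16 hr at 37C. Beta-lactamase reporter read by FRET substrate fluorescence after 2 hours at room temperature.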
# [9] = qHTS assay to identify small molecule agonists of the androgen receptor (AR) signaling pathway in the presence of an antagonist - cell viability counter screen (AID 1259379);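 further: MDA-kb2 human breast cancer cells carrying an MMTV luciferase reporter; series mostly up to about 92 µM; nearly all actives have a fitted effect of over 25% in size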
# Method in brief: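 Seed MDA-kb2 at 3,000 cells/well; incubate 5 hr, 37C, 0% CO2. Add nilutamide to 3.0uM final, then pin compounds at 15 concentrations. Incubate 16 hr. Add CellTiter-Fluor at 15 hr, read fluorescence after 1 hr.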
# [10] = qHTS assay to identify small molecule agonists of the estrogen receptor beta (ER-beta) signaling pathway - cell viability counter screen (AID 1259380); further: nearly all actives have a fitted effect of over 30% in size
# Method in brief: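 CellTiter-Glo read, 30 min RT, same wells as bla assay; cells ER-beta-UAS-bla HEK293T; 16 hr compound, 37C; medium 2% charcoal-stripped FBS.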
# [11] = qHTS assay to identify small molecule antagonists of the estrogen receptor beta (ER-beta) signaling pathway - cell viability counter screen (AID 1259382); further: series mostly up to about 92 µM; nearly all actives have a fitted effect of over 55% in size
# Method in brief: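 In this multiplexed counter screen, cells were seeded at 2,000 per well in medium with 2% charcoal-stripped FBS and incubated 6 hr before compound and 1nM final E2 were added. Sixteen hours later, ATP-based luminescence reported viability.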
# [12] = qHTS assay to identify small molecule agonists or antagonists of the thyroid stimulating hormone receptor (TSHR) signaling pathway - wild type cell line counter screen (AID 1259384; calls by dose curve)
# Method in brief: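 Wild-type Hek293 cells, 800/well, 18 h at 37C, then compound with Ro20-1724 for 30 min RT. cAMP by HTRF (cAMP-d2/anti-cAMP cryptate), 1 h RT, fluorescence read. 15 concentrations, triplicates.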
# [13] = molecular target: Thyrotropin receptor (Homo sapiens) (UniProt P16473); assay: qHTS assay to identify small molecule antagonists of the thyroid stimulating hormone receptor (TSHR) signaling pathway (AID 1259385; calls by dose curve; further: nearly all actives have a fitted effect of over 20% in size)
# Chain of Thyrotropin receptor (Homo sapiens) (P16473 whole entry, looked up): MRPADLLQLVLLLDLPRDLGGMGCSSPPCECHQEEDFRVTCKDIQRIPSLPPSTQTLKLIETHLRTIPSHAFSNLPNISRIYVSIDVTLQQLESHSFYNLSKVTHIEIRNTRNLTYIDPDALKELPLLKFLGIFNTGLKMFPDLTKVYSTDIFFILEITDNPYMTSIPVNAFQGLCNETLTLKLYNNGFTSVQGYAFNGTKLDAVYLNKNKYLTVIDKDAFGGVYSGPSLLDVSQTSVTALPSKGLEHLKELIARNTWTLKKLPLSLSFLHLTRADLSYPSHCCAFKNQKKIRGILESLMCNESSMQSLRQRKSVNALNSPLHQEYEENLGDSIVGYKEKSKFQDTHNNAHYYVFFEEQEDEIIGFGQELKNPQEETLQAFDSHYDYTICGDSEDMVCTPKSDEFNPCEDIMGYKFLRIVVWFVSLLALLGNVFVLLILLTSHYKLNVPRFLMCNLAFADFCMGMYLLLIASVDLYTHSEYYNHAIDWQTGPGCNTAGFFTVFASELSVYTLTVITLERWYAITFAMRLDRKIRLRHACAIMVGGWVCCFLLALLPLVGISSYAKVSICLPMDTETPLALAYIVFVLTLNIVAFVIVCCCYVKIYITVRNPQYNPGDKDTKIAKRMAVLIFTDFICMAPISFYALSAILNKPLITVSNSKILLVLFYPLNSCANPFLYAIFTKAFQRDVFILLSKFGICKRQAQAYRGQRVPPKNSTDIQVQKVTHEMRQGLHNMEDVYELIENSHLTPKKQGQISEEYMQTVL
# Method in brief: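 TSHR-HEK293 cells (800/well) plated 18 h, then compounds with Ro20-1724 and TSH at 1.5 ng/mL final, 30 min at room temperature. cAMP quantified by HTRF (cAMP-d2/anti-cAMP-cryptate, 1 h); 15 concentrations in triplicate.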
# [14] = qHTS assay to identify small molecule agonists of the estrogen receptor alpha (ER-alpha) signaling pathway in the presence of an antagonist - cell viability counter screen (AID 1259386);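 further: series mostly up to about 92 µM; cells exposed to compounds for 22 h at 37 °C before the viability read; nearly all actives have a fitted effect of over 30% in size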
# Method in brief: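 Viability counter screen using VM7Luc4E2 (full-length ER-alpha, four ERE-luciferase). The cells were treated with compounds alongside ICI-182,780 10.0nM for 22hr, and live-cell protease fluorescence was quantified with CellTiter-Fluor.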
# [15] = molecular target: Progesterone receptor (Homo sapiens) (UniProt P06401); assay: qHTS assay to identify small molecule agonists of the progesterone receptor (PR) signaling pathway (AID 1346784; calls by dose curve; further: nearly all actives have a fitted effect of over 30% in size)
# Chain of Progesterone receptor (Homo sapiens) (P06401 whole entry, looked up): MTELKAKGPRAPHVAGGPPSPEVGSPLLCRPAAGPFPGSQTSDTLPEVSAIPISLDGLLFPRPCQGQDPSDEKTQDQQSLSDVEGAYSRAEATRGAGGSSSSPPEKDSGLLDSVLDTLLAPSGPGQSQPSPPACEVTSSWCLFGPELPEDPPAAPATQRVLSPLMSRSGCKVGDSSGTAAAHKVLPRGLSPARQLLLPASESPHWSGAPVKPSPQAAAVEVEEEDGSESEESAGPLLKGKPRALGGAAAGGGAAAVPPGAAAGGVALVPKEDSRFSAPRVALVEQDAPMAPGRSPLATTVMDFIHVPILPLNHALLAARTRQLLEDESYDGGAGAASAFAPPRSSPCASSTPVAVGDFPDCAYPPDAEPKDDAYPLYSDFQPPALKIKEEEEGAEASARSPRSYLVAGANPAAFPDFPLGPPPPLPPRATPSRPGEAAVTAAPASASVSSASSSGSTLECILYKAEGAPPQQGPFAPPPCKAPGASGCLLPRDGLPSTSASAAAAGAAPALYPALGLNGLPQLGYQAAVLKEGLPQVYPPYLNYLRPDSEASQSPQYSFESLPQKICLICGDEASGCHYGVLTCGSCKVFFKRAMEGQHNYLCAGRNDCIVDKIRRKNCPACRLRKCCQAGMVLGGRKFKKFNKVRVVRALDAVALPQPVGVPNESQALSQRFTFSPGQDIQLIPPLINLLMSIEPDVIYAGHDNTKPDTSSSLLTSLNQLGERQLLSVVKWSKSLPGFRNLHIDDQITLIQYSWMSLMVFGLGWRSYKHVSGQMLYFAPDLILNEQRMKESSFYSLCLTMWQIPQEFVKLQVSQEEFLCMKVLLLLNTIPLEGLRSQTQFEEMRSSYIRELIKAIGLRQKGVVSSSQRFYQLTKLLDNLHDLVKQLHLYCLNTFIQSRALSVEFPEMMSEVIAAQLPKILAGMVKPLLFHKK
# Method in brief: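 Using charcoal-stripped serum (2%) to limit endogenous steroids, PR-UAS-bla HEK 293T cells received compounds for 16 hr at 37C after 6 hr plating; beta-lactamase FRET fluorescence was recorded following 2 hr substrate loading at room temperature.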
# [16] = molecular target: Progesterone receptor (Homo sapiens) (UniProt P06401); assay: qHTS assay to identify small molecule antagonists of the progesterone receptor (PR) signaling pathway (AID 1346795; active means well fitted inhibition curve with a large enough effect in the signal ratio in the repeat runs, not every such curve was filed as active; the % refers to the signal ratio)
# Method in brief: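 Inhibition of R5020-induced (1 nM final) beta-lactamase reporter signal in PR-UAS-bla HEK293T cells was scored by FRET fluorescence after overnight (16 hr) compound treatment.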
# [17] = qHTS assay to identify small molecule antagonists of the sonic hedgehog signaling (Shh) pathway - cell viability counter screen (AID 1259367); further: nearly all actives have a fitted effect of over 55% in size
# Method in brief: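 Seed 3T3 Gli1-Luc cells at 2,000 per well; incubate 4 hr; add compound in DMSO, then conditioned medium; incubate at 37C with 5% CO2; add CellTiter-Fluor after 23 hr; read fluorescence 1 hr later.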
# [18] = molecular target: Androgen receptor (Homo sapiens) (UniProt P10275); assay: qHTS assay to identify small molecule agonists of the androgen receptor (AR) signaling pathway in the presence of an antagonist (AID 1259381; calls by dose curve; further: potency means the concentration at half of the fitted maximal effect; nearly all actives have a fitted effect of over 15% in size)
# Chain of Androgen receptor (Homo sapiens) (P10275 whole entry, looked up): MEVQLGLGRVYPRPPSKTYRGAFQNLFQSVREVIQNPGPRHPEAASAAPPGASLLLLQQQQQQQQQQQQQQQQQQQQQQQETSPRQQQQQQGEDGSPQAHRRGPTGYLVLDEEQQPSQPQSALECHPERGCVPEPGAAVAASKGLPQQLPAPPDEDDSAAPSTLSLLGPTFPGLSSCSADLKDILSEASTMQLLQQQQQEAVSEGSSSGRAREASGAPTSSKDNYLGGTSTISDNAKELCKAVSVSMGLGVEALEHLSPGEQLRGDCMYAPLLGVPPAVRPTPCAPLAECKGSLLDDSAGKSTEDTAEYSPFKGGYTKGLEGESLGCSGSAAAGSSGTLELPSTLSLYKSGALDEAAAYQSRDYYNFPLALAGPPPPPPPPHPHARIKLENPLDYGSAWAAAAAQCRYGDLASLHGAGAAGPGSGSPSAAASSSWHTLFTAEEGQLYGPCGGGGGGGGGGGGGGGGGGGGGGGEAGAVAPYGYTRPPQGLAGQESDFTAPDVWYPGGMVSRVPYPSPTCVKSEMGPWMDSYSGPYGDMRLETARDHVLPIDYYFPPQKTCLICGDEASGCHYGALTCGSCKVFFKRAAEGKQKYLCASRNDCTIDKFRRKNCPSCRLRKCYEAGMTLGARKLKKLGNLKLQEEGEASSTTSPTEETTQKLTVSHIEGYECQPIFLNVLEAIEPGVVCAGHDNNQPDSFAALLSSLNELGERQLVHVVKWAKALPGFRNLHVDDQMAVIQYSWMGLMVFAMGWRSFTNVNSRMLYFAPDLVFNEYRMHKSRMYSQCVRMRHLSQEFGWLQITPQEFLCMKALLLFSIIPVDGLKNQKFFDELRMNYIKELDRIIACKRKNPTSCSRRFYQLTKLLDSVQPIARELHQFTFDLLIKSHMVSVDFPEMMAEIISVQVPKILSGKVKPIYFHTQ
# Method in brief: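 Test compounds at 15 concentrations were incubated for 16hr with MDA-kb2 reporter cells in presence of 3.0uM nilutamide (final). Signal: ONE-Glo luciferase luminescence.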
Structure (SMILES),Potency [1],Potency [2],outcome [3],Potency [4],outcome [5],Potency [6],Potency [7],Potency [8],Potency [9],Potency [10],Potency [11],Potency [12],Potency [13],Potency [14],outcome [15],Potency [16],Potency [17],Potency [18]
Cc1c(Cn2ccnc2)c2ccccc2n1CCC(=O)O,inactive,inactive,inactive,inactive,inactive,inactive,inactive,inactive,inactive,inactive,inactive,inactive,inactive,inactive,inactive,inactive,–,–
O=C(c1ccccc1)c1ccc2n1CCC2C(=O)O (stereo not given),inactive,7.5 µM (active),inactive,–,inactive,inactive,–,–,inactive,–,inactive,–,–,inactive,–,inactive,inactive,–
c1ccc(-c2nc[nH]c2-c2ccccc2)cc1,inactive,inactive,inactive,inactive,inactive,–,inactive,–,inactive,inactive,inactive,inactive,inactive,inactive,inactive,–,inactive,–
CC[C@]12CCCN3CCc4c(n(c5ccccc45)C(=O)C1)[C@@H]32,inactive,inactive,inactive,–,inactive,–,inactive,inactive,–,–,–,inactive,inactive,inactive,inactive,–,–,29.8 µM (active)
CNS(=O)(=O)Cc1ccc2[nH]cc(CCN(C)C)c2c1,inactive,inactive,inactive,inactive,–,inactive,inactive,inactive,inactive,inactive,inactive,–,–,inactive,inactive,inactive,inactive,–
